Screening data: PubChem BioAssay, National Center for Advancing Translational Sciences (NCATS)
Gal4-VP16 FLuc: VP16 counterscreen qHTS for inhibitors of ROR gamma transcriptional activity; Drosophila S2 Gal4-VP16 UAS-luciferase, luminescence, 20 h; Potency, µM (titrated, usually from 53.6 µM), without a hit: at the top dose activity, negative = inhibition, actives largely listed as inhibitors; 3.5% of 310,000 active; AID 2546, 2010;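 note: Gal4-VP16 expression switched on by copper sulfate through the metallothionein promoter; nearly all actives have a fitted effect of over 50% in size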
TDP1 cell CPT: qHTS for Inhibitors of human tyrosyl-DNA phosphodiesterase 1 (TDP1): qHTS in cells in presence of CPT; chicken DT40 Tdp1-/-;hTDP1 cells + 20 nM CPT, ATP luminescence, 48 h; Potency, µM (highest dose often 46.2 µM), inactives show at the top dose activity change, negative = growth inhibition, actives largely listed as inhibitors; 12% of 420,000 active; note: nearly all actives have a fitted effect of over 55% in size
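Chicken DT40 Tdp1-/- cells complemented with human TDP1, 400 cells/well, exposed to compounds plus 20 nM camptothecin for at least 48 h at 37 C; viability read as ATP content by CellTiter-Glo luminescence.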
ALOX12 inh: Primary qHTS assay for inhibitors of human arachidonate 12S-lipoxygenase (ALOX12): Round 2. purified 12hLO, xylenol orange hydroperoxide absorbance. Potency, µM (series often up to 108 µM), without a hit: top-dose activity change, negative = inhibition, actives largely listed as inhibitors. 1.1% of 580,000 active. AID 1671190, 2021
Target sequence (P18054 whole entry, looked up): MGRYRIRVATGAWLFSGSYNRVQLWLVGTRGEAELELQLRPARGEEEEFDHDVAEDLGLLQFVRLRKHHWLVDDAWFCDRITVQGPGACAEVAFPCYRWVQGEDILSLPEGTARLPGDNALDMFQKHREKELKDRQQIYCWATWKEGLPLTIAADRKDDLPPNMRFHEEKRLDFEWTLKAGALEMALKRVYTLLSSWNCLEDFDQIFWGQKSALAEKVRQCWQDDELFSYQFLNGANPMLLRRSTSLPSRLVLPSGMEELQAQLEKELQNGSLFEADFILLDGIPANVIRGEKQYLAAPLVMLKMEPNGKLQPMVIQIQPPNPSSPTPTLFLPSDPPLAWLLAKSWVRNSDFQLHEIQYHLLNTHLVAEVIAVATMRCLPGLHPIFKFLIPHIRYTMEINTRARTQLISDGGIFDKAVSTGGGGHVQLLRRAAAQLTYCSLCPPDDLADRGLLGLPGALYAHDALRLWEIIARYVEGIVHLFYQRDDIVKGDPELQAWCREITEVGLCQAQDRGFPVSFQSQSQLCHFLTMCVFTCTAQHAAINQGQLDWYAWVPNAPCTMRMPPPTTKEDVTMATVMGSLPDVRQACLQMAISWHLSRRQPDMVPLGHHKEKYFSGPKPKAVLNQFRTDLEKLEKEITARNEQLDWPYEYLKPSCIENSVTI
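Purified human 12hLO (150 nM final) in 25 mM Hepes, 0.01% Triton X-100, pH 7.0 was preincubated 15 min at room temperature with compound. Then 40 uM arachidonic acid was added, 30 min. Hydroperoxide was read by Fe-XO absorbance ratio 573/405 nm.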
TDP1 cell noCPT: qHTS for Inhibitors of human tyrosyl-DNA phosphodiesterase 1 (TDP1): qHTS in cells in absence of CPT | 15% of 420,000 active | Potency, µM (titrated, usually from 46.2 µM), inactives show at the highest dose activity change, negative = growth inhibition, actives largely listed as inhibitors | DT40 Tdp1-/- hTDP1 cells, no CPT, ATP luminescence, 48 h; note: nearly all actives have a fitted effect of over 55% in size
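Stably hTDP1-transfected Tdp1-null chicken DT40 cells were treated with library compounds minus camptothecin and grown for at least 48 hr at 37 °C, after which cellular ATP was quantified by luminescence.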
RORg inh: qHTS for inhibitors of ROR gamma transcriptional activity. Drosophila S2 Gal4-RORgamma UAS-luciferase reporter, 20 h. Potency, µM (doses to about 53.6 µM), for inactives: at the highest dose activity change, negative = inhibition, usual class: inhibitors. 5.4% of 310,000 active. AID 2551, 2010; note: nearly all actives have a fitted effect of over 60% in size
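Drosophila S2 cells stably expressing Gal4-DBD/mouse RORγ fusion under metallothionein promoter plus UAS-luciferase; compound 1 h, then 700 uM CuSO4 induction for 20 h at ambient temperature; inhibition read as reduced luminescence.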
ELG1 DNA repair: qHTS screen for small molecules that inhibit ELG1-dependent DNA repair in human embryonic kidney (HEK293T) cells expressing luciferase-tagged ELG1 | HEK293T ELG1-luciferase reporter, luminescence, 16 h; DNA damage induced by 5-fluorouridine | Potency, µM (top dose mostly 46.1 µM), without a hit: top-dose activity change, negative = inhibition, hits mostly inhibitors | 2.3% of 330,000 active | AID 504467, 2011; note: nearly all actives have a fitted effect of over 55% in size
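Step one: seed 2,000 cells per well. Step two: pin-transfer compound or DMSO alongside 5-fluorouridine. Step three: incubate 16 hr, 37 °C, 5% CO2. Step four: add ONE-Glo, wait 30 min, read luminescence.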
Numbers without * were called inactive; ? = inconclusive; . = no result shown; [ ] = remark or other dose. Rows were chosen to be rich in hits. Some 15% of all compounds tested hit in one or more screens of this group. Calls come from the whole dose curve; as a rule, active = well fitted curve in the direction sought with a large enough effect; inconclusive = small, poorly fitted or top-dose-only effect, or another doubt; inactive = no such curve, though single readings can be large; an effect the other way counts as inactive or inconclusive. % is set by controls: 0 for no effect and ±100 for the full control effect; potency is the fitted concentration of half-maximal effect.

SMILES | Gal4-VP16 FLuc | TDP1 cell CPT | ALOX12 inh | TDP1 cell noCPT | RORg inh | ELG1 DNA repair
O=S(=O)(/N=C(\Sc1ccc(Cl)cc1)c1ccccc1)c1ccccc1 | -2% | 12µM* | ? | 21µM* | -40% | -26%
CCN(CC)C(=O)CC(c1cc(OC)c(OC)c(OC)c1)c1c(OC)cc(OC)c2ccc(=O)oc12 (centres undefined) | 0% | ? | 33% | -21% | 3% | 19%
Nc1nc(-c2ccc(F)cc2)cs1 | 5% | -6% | -10% | -14% | 0% | ?
COc1ccc2sc(NC(=O)c3ccco3)nc2c1 | ? | ? | 8.9µM* | -24% | 10µM* | ?
O=C(Cc1cccs1)NC1CCCc2c1[nH]c1c(Cl)cccc21 (centres undefined) | . | . | 3% | . | . | .
Cc1cccc(Nc2cc(C)nc3ccccc23)c1 | -5% | -1% | -66% | ? | 5% | -3%
CSc1cccc(NC(=S)N(Cc2ccccc2)Cc2cccnc2)c1 | -2%[10 µM] | -19% | 13% | ? | ? | ?
CCOCCCNc1nc2c(c(=O)[nH]c(=O)n2C)n1CCC(C)C | . | . | 24% | . | . | .
CCN1CCSc2ccc(C(=O)NC(C)c3ccccc3)cc21 (centres undefined) | . | 18µM* | -9% | 23µM* | . | .
COC[C@@H]1CN(Cc2cccc(OC)c2OC)C[C@H]1C(=O)N(C)C | . | . | 53% | . | . | .
Cc1ccc(NC(=O)Cn2cnnc2C#N)cc1Cl | . | . | -3% | . | . | .
CC(C)(C)[C@H]1COC(=O)[C@H](Cc2ccc(F)cc2)CC/C=C/C[C@@H](CC(=O)N[C@H](CO)Cc2ccccc2)C(=O)N1 | . | ? | ? | 21µM* | . | 12%
C[C@H](CO)N1C[C@H](C)[C@@H](CN(C)Cc2ccc(Cl)c(Cl)c2)Oc2c(NC(=O)Cc3ccccc3)cccc2C1=O | . | ? | -14% | 15µM* | . | -2%
CCCn1c(SCC(=O)Nc2ccccc2CC)nnc1C(C)C | 10% | 21µM* | 0% | 18µM* | 8% | 11%
CCN(CC)C(=O)CC(c1ccc(OC)cc1)c1c(OC)cc(OC)c2ccc(=O)oc12 (centres undefined) | -19% | 23µM* | ? | ? | 5% | 13%
COc1ccc(-c2noc([C@@H](C)NC(=O)C3CCCCC3)c2C(=O)O)cc1 | . | . | -43%[176 µM] | . | . | .
CC1=NN(C(=O)CSCc2ccccc2Cl)C(O)(C(F)(F)F)C1 (centres undefined) | . | . | 7% | . | . | .
O=S(=O)(Nc1ccccc1N1CCCC1)c1ccccc1C(F)(F)F | . | 21µM* | 3% | 21µM* | . | .
O=C(NCC1COc2ccccc2O1)c1cc(S(=O)(=O)N2CCOCC2)ccc1F (centres undefined) | . | -19% | 3% | -26% | . | -10%
O=S(=O)(c1ccccc1)N1CCC2(CCN(c3ccccc3)CC2)CC1 | -6% | ? | 3%[57.4 µM] | ? | ? | .
CCOc1ccc(N2C(=O)c3ccccc3NC2(CC)CC)cc1 | . | . | 17% | . | . | .
Cc1onc(-c2ccccc2Cl)c1C(=O)N1CCN(c2cccc(Cl)c2)CC1 | -1% | 1.6µM* | 7%[57.4 µM] | 1.5µM* | 1% | ?
Cc1ccc(S(=O)(=O)N(Cc2cccnc2)C2CC2)cc1F | . | . | 5% | . | . | .
CC1CC(C)CN(C(=O)C(C)Cl)C1 (centres undefined) | . | . | -25% | . | . | .
Cc1nn2c(-c3cccnc3)ccnc2c1-c1ccccc1 | -5% | ? | -13% | 23µM* | ? | 12%
SMILES | Gal4-VP16 FLuc | TDP1 cell CPT | ALOX12 inh | TDP1 cell noCPT | RORg inh | ELG1 DNA repair
COc1cc2c(cc1OC)CN(C1CCCN(Cc3cccc(C(C)=O)c3)C1)CC2 (centres undefined) | . | -27% | 0% | -3% | . | .
O=c1[nH]c2ccccc2cc1-c1nnn(-c2ccc(Cl)c(Cl)c2)n1 | . | 7.3µM* | ? | ? | . | .
CC(=O)N1CCC(N(CCCN2CCC(C)CC2)C(=O)Nc2cccc(C)c2C)CC1 | . | . | -8% | . | . | .
COCCn1c(C)cc(C(=O)CSc2ccc(NC(C)=O)cc2)c1C | -4% | -16% | -27% | -16% | ? | ?
O=C(CN1CCOCC1)N1CC(F)(F)C[C@H]1c1nc(C2CC2)no1 | . | . | 30% | . | . | .
Cc1ccc(O)c(/C=N/NC(=O)C2=NNC(c3ccccc3)(c3ccccc3)C2)c1 | 2.8µM* | . | . | . | 1.4µM* | ?
CC(C)C(NC(N)=O)C(=O)Nc1ccc(Cl)cc1 (centres undefined) | . | . | 0% | . | . | .
CN(C)c1ccc(NC(=O)Nc2ccc3c(c2)c(=O)n(C)n3-c2ccccc2)cc1 | . | ? | ? | 21µM* | . | .
Nc1scc2c(C(=O)N/N=C/c3ccc(Cl)cc3)nn(-c3ccccc3)c(=O)c12 | -9% | 8.2µM* | 6.3µM* | 7.3µM* | 4% | ?
COc1ccccc1NC(=O)C1=C(C)Nc2nc(SCc3ccccc3C)nn2C1CC(C)C (centres undefined) | . | -73% | -17% | 21µM* | . | .
CCOC(=O)c1cccc(NC(=O)c2cc3sccc3n2C)c1 | 9% | ? | 10% | 21µM* | 39% | ?
O=C1c2[nH]nc(-c3ccccc3O)c2C(c2cccc(Cl)c2)N1CC1CCCO1 (centres undefined) | ? | ? | -19% | 18µM* | 5% | ?
COc1ccc(-c2csc(N(CCCN(C)C)C(=O)c3ccc(C)cc3)n2)cc1 | -8% | ? | -10% | 16µM* | 1% | -19%
COc1ccccc1-n1cc(-c2ccc(C)cc2)[nH]c1=S | 7.1µM* | 3.7µM* | ? | 4.1µM* | 2.8µM* | ?
COC(=O)[C@@]1(Cc2ccc(F)cc2)[C@H]2c3cc(C(=O)N(C)C)n(Cc4ccc(S(C)(=O)=O)cc4)c3C[C@H]2CN1C(=O)c1ccccc1 | -9% | 21µM* | -13% | ? | ? | .
O=S(=O)(NC1CCSc2c(F)cccc21)c1ccc(F)cc1 (centres undefined) | . | . | -5% | . | . | .
Cc1cc(C)c2nc(N(CCCN(C)C)C(=O)c3ccc4c(c3)CCCC4)sc2c1 | . | 21µM* | ? | 10µM* | . | -10%
